HEK293 tox: qHTS of GLP-1 Receptor Inverse Agonists: Cytotox Screen; HEK293 cAMP-luciferase reporter cells, luminescence, 24 h; Potency, µM (series often up to 38.3 µM), without a hit: top-dose activity change, negative = inhibition, actives largely listed as inhibitors; 410,000 compounds, 0.13% hits;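 also: loss of luciferase light is scored as toxicity; potency is read from the fitted curve at half-maximal effect; % is scaled to controls: 0 for no effect and ±100 for the full control effect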
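Seeding density was 200 cells/uL; after overnight-length (12 h) culture, 23 nL compounds went on for 24 h at 37 °C. Readout used a luciferase detection reagent, luminescence taken after 12 min at room temperature.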
GLP1R inv ag: qHTS of GLP-1 Receptor Inverse Agonists (Inhibition Mode) | Glucagon-like peptide 1 receptor (Homo sapiens), P43220 | HEK293 GLP-1R CRE-luciferase, luminescence, 24 h; GLP-1R form is constitutively active | Potency, µM (series often up to 38.3 µM), for inactives: at the top dose activity change, negative = inhibition, most hits filed as inhibitors | 410,000 compounds, 1.6% hits | AID 624417, 2012; also: potency is read from the fitted curve at half-maximal effect; % is scaled to controls: 0 for no effect and ±100 for the full control effect; nearly all actives have a fitted effect of over 55% in size
Target sequence (P43220 whole entry, looked up): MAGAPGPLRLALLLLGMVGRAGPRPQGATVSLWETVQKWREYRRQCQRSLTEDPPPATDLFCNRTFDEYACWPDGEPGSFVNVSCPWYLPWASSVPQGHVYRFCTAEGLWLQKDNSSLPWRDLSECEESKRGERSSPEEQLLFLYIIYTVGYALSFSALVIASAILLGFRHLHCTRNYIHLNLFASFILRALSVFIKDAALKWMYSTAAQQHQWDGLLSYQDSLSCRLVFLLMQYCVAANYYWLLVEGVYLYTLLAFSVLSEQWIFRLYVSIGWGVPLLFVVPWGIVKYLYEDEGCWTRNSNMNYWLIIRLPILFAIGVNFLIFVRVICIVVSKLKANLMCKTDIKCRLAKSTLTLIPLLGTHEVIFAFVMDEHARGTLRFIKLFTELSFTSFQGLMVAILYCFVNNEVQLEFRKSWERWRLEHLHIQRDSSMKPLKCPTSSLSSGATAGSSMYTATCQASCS
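Luminescence readout: a drop in cAMP-driven luciferase signal flags inverse agonism at a constitutively active GLP-1R stably expressed in HEK293. Compound exposure lasted 24 hr at 37 deg C, 5% CO2.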
GLP-1R agonist: qHTS of GLP-1 Receptor Agonists; Glucagon-like peptide 1 receptor (Homo sapiens), P43220; HEK293 GLP-1R CRE-luciferase, luminescence, 4-6 h; cells express a hypersensitive GLP-1R form; Potency, µM (titrated, usually from 45.6 µM), without a hit: at the top dose activation, actives largely listed as activators; 380,000 compounds, 0.007% hits; also: potency is read from the fitted curve at half-maximal effect; % of control where 0% means no effect
D3 ag: qHTS of D3 Dopamine Receptor Agonist: qHTS. D(3) dopamine receptor (Homo sapiens), P35462. D3R DiscoveRx beta-arrestin cells, luminescence, 90 min. max activation, %. 410,000 compounds, 0.58% hits. AID 652048, 2013; in the data active = max activation above about 30%; also: 0% is about no effect
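Cells at 1500/well, incubated overnight, then treated with pinned compounds (dopamine as control) for 90 min at 37 degrees C. DiscoveRx reagent added for 30 - 60 minutes at room temperature; luminescence read.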
ClpP mod: qHTS Assay for Activators of ClpP. ATP-dependent Clp protease proteolytic subunit (Bacillus subtilis (strain 168)), P80244. purified B. subtilis ClpP, FRET peptide cleavage, 20 min. Potency, µM (top dose mostly 57.5 µM), for inactives: at the top dose activity change, negative = active. 340,000 compounds, 1.9% hits; active = well fitted falling curve with a large enough effect; inconclusive = small, poorly fitted or top-dose-only effect; inactive = no such curve, though single readings can be large or run the other way; also: potency is read from the fitted curve at half-maximal effect; the source files actives as falling curves though it sought activators and does not explain the sign; nearly all actives have a fitted effect of over 65% in size
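Purified B. subtilis ClpP, 10 microg/mL final in Tris/HCl pH8 with KCl, BSA, glycerol and Tween-20, cleaved an Abz/nitrotyrosine-quenched decapeptide. Fluorescence (ex 320, em 430) was read at 0 and 20 min at room temperature. Delta was normalized to 5.8 microM ADEP and DMSO/no-enzyme controls.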
D3 antag: qHTS of D3 Dopamine Receptor Antagonist: qHTS. D3R cells, DiscoveRx beta-arrestin luminescence, antagonist mode; stronger effect = lower value. AID 652054, 2013. D(3) dopamine receptor (Homo sapiens), P35462. 360,000 compounds, 2.5% hits. max response, negative = inhibition, %; in the data active = max response below about -50%; inconclusive = no clear call, values can overlap the other calls; also: % is scaled to controls: 0 for no effect and ±100 for the full control effect
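Cells expressing the human receptor were seeded at 1500 cells/well, incubated overnight at 37 degrees C in 5% CO2, then exposed to library compounds with dopamine controls for 90 minutes at 37 degrees C before luminescent detection.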
The depositor's hits bear a star; ? = inconclusive; · = no result given; [ ] = another dose, or the depositor's remark. Rows were chosen to be rich in hits. Some 5.7% of all compounds tested hit in one or more screens of this group. Unless noted, calls follow the shape of the dose curve; as a rule, active = well fitted curve in the direction sought with a large enough effect; inconclusive = small, poorly fitted or top-dose-only effect, or another doubt; inactive = no such curve, though single readings can be large; an effect the other way counts as inactive or inconclusive.

SMILES | HEK293 tox | GLP1R inv ag | GLP-1R agonist | D3 ag | ClpP mod | D3 antag
COc1c(C(=O)Nc2ccc(Br)cn2)ccc2ccccc12 | -1% | 38% | 22% | 22 | -17% | 43
COc1ccc2oc(C(=O)OCC(=O)N3C(C)CCCC3C)c(C)c2c1 (stereo unspecified) | 6% | ? | 7% | 3 | ? | -12
CSc1nc(=O)[nH]nc1Sc1ccccc1 | 3% | 4% | 8% | -8 | 0% | ?
Nn1c(SCc2ccccc2)nc2c(cnn2-c2ccccc2)c1=O | -4% | 22% | 5% | 8 | 0% | 1
Cc1cc2nc(C(C)(C)C)c(Cc3ccccc3C(F)(F)F)n2c(C)c1Br | -2% | ? | -2% | 3 | -4% | 21
O=C(N/N=C/c1cc(Cl)cc([N+](=O)[O-])c1O)c1ccc2c(c1)OCO2 | ? | ? | 0% | -26 | -1% | -67*
CC1CC(=O)Nc2ccccc2N1C(=O)COc1ccccc1C(N)=O (stereo unspecified) | -3% | 11% | 1% | 4 | -4% | -12
CN1CCN(C2Cc3cc(F)ccc3Sc3ccc(Cl)cc32)CC1 (stereo unspecified) | ? | ? | -8% | -22 | 0% | -120*
COc1ccc([N+](=O)[O-])cc1NC(=O)c1cn(-c2ccc(Cl)cc2)c(=O)c2ccccc12 | -3% | 5% | -12% | -2 | -6% | -53*
CC(C)(C)OC(=O)N1CCC(c2c(C(=O)NCc3ccc4c(c3)OCO4)cnn2-c2ccccc2Cl)CC1 | -3% | -15% | · | -8 | 1% | ·
CCOc1ccc(-c2nnn(CC(=O)c3cc(OC)ccc3OC)n2)cc1 | -4% | 4% | 0% | 1 | 32µM* | 26
Cc1ccc(-n2cc(CNCCCn3cccn3)c(-c3cccc(C)c3)n2)cc1 | ? | ? | 7% | -20 | · | -73*
Cc1ccc(C(=O)C(C)OC(=O)C2CCN(c3ccc(C(F)(F)F)cn3)CC2)cc1C (stereo unspecified) | -1% | ? | -11% | 16 | -3% | 3
CN(C)c1ccc(/C=C/c2sc3ccccc3[n+]2Cc2ccccc2)cc1 | · | · | · | · | 3% | ·
O=S(=O)(NCC(Nc1ccc(Cl)cc1)c1ccccc1)c1ccc(Cl)cc1 (stereo unspecified) | 2% | ? | -54% | 8 | -3% | ?
COc1ccc(C2Nc3ccccc3C(=O)N2c2ccc(C)cc2)cc1COc1ccccn1 (stereo unspecified) | -6%[1.53 µM] | -2% | 2% | 1 | 32µM* | -18
O=C(NC(c1ccccc1)c1cnccn1)C1CCN(CCCOc2ccccc2)CC1 (stereo unspecified) | 2% | -13% | 9% | -22 | -6% | 1
CC(=O)Nc1c(C)ccc2nsnc12 | 0% | -4% | -9% | 8 | 1% | -77*
Brc1ccc(OCc2ccccc2)c(CNCc2ccncc2)c1 | -27% | ? | -17% | -40 | -1% | -62*
O=[N+]([O-])c1ccc(Cl)c(-c2ccc(/C=N/c3c(-c4ccco4)nc4ccccn34)o2)c1 | 1% | 9% | -5% | 4 | 1% | ?
C=C(C)C(=O)OCC(O)COc1ccc(C(C)(C)c2ccc(OCC(O)COC(=O)C(=C)C)cc2)cc1 (stereo unspecified) | 7% | ? | 7% | 71* | 1% | 66
Cc1ccccc1/C=C/C(=O)c1ccc([N+](=O)[O-])o1 | ? | ? | -23% | -18 | 1% | -58*
COc1cccc(-c2ccc(C#N)c(OC(=O)c3c(Cl)cccc3Cl)n2)c1 | -3% | ? | 18% | 4 | 16µM* | 13
Cc1c(NC(=O)c2ccc(-c3ccccc3)cc2)cccc1C(=O)O | 0% | 3.2µM* | -4% | 6 | 0% | 24

Screening data as filed in PubChem BioAssay.
